High-throughput results as filed in PubChem BioAssay.
This is a sample that favours compounds with a hit; in the whole collection about 7.5% have one here.
NPC1 promoter act = NPC1 promoter activation | Huh7 NPC1 promoter luciferase reporter, 24 h | Potency, µM (highest dose often 9.22 µM), for the others: at the top dose activation, actives largely listed as activators | actives 2.4% (n = 320,000); also: % of control where 0% means no effect; nearly all actives have a fitted effect of over 60% in size
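Huh7 reporter cells (NPC1 promoter driving luciferase) are dosed with compound for 24 h at 37 °C, 5% CO2; luciferase detection reagent is then added and luminescence measured after 10 min at ambient temperature.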
Luc counter = counter-screen: inhibitors of Kinase-Glo firefly luciferase; Q27757; Kinase-Glo luciferase, ATP luminescence, 8 min; Potency, µM (top dose mostly 38.3 µM), inactives show top-dose activity change, negative = inhibition, hits mostly inhibitors; actives 0.28% (n = 200,000); AID 1379; also: % is scaled to controls: 0 for no effect and ±100 for the full control effect; nearly all actives have a fitted effect of over 60% in size
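Substrate mix (final 50 mM imidazole pH 7.2, 50 mM KCl, 7 mM MgCl2, 10 uM ATP, 0.01% Tween 20, 0.05% BSA) plus pin-tool compound, then Kinase-Glo detection mix; 8 min ambient, luminescence read.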
Rab9 promoter act = activates the Rab9 promoter | Huh7 Rab9 promoter-luciferase reporter, luminescence, 24 h | Potency, µM (top dose mostly 9.22 µM), for inactives: at the top dose activation, negative = inhibition, most hits filed as activators | actives 2.8% (n = 320,000) | AID 485297; also: % of control where 0% means no effect; nearly all actives have a fitted effect of over 60% in size
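Promoter activation is measured as luciferase luminescence in Huh7 cells stably transfected with a Rab9 promoter–luciferase construct, following 24 h compound exposure at 37 °C and 10 min reagent incubation at ambient temperature.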
ELG1 genotoxic = induces genotoxicity in HEK293T cells with luciferase-tagged ELG1. HEK293T ELG1-luciferase reporter, luminescence, 16 h. AID 504466. Potency, µM (highest dose often 46 µM), for inactives: at the top dose activity change, positive = activation, most hits filed as activators. actives 1.3% (n = 330,000); also: % of control where 0% means no effect; nearly all actives have a fitted effect of over 60% in size
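HEK293T cells expressing luciferase-tagged ELG1 were treated with compound or DMSO for 16 hr at 37°C. Luciferase activity was then read after 30 min with ONE-Glo at room temperature; rising signal flags genetic stress.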
FLuc modulator = inhibits or activates purified firefly luciferase, miR-21 counter-screen; P08659; purified FLuc, Km substrates, luminescence inhibition; Potency, µM (highest dose often 57.5 µM), for inactives: top-dose activity change, negative = inhibition, actives largely listed as inhibitors; actives 6.9% (n = 360,000); AID 588342;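 also: plate controls were vehicle for no effect and reference inhibitor for full effect; nearly all actives have a fitted effect of over 55% in size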
Target sequence (P08659 whole entry, looked up): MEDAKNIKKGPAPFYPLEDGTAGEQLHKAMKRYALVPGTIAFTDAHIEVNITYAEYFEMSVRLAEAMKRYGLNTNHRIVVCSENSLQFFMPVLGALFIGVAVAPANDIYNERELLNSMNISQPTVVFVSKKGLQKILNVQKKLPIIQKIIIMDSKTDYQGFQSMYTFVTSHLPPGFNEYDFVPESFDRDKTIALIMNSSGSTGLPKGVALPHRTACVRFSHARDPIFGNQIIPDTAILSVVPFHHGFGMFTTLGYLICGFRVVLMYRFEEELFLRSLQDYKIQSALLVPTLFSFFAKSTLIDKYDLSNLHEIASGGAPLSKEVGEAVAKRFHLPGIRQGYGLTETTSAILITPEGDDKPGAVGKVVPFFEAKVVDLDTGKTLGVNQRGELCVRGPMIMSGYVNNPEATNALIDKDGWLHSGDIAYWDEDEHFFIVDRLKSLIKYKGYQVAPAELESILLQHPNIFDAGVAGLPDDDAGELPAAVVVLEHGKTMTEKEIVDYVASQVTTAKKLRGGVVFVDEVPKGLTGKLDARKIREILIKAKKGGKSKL
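Purified P. pyralis luciferase (10nM final) with 10uM D-luciferin and 10uM ATP (Km levels) in 50mM Tris acetate pH 7.5, 10mM Mg acetate, 0.01% Tween-20, 0.05% BSA; qHTS 6-point titration, ~60 µM downward; luminescence read.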
SMN2 splice enh = enhancers of SMN2 splice variant expression; AID 1458; HEK293 SMN2-luciferase splicing reporter, luminescence, 30-36 h; actives 2.8% (n = 210,000); Potency, µM (doses to about 46.1 µM), without a hit: at the top dose activity change, positive = activation, most hits filed as activators; also: % of control where 0% means no effect; nearly all actives have a fitted effect of over 55% in size
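HEK293 cells carry an SMN2 minigene-luciferase reporter in which exon 7 inclusion puts luciferase in frame. Cells were seeded at 2000 cells/well, attached for 10-12 hours, then exposed to compounds for 30-36 hours at 37C before ONE-Glo luminescence.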
An asterisk follows results filed as active; ? = inconclusive; / = no result shown; [ ] = dose if it differs, or a comment. Calls follow the shape of the dose curve; as a rule, active = well fitted curve in the direction sought with a large enough effect; inconclusive = small, poorly fitted or top-dose-only effect, or another doubt; inactive = no such curve, though single readings can be large; an effect the other way counts as inactive or inconclusive. Potency is read from the fitted curve at half-maximal effect.

SMILES	NPC1 promoter act	Luc counter	Rab9 promoter act	ELG1 genotoxic	FLuc modulator	SMN2 splice enh
COC(=O)c1cnn(-c2ccc(C(=O)Nc3cccc(C(C)=O)c3)cc2)c1N	1%	/	-3%	/	2%	/
CCCSc1nn2c(=O)c3ccccc3nc2s1	4µM*	-16%	2µM*	2.9µM*	7.6µM*	35µM*
COc1cc(/C=C2\SC(=Nc3ccccc3OC)NC2=O)ccc1O	-24%	/	0%	0%	?	/
CCOC(=O)/C(C#N)=C\C=C1C=CN(C)C=C1	2.5µM*	-4%	3.5µM*	?	9.5µM*	16µM*
CC(C)CNC(=O)COC(=O)c1ccc2c(c1)C(=O)N(Cc1ccco1)C2=O	-2%	/	-5%	-2%	-2%	/
CC(NCC(=O)Nc1ccccc1C(=O)NC1CC1)c1ccc(S(C)(=O)=O)cc1 (stereo unspecified)	1%	/	0%	2%	-1%	/
CCOc1ccc2[nH]c(=O)c(CN(Cc3cccnc3)C(=O)Nc3ccccc3OC)cc2c1	-1%	-5%	-4%	1%	17µM*	?
CCC1CCCCN1C(=O)CSc1nnc(-c2ccco2)o1 (stereo unspecified)	?	6%	3.2µM*	?	15µM*	?
COCCCNC1=C(Cl)C(=O)c2ccccc2C1=O	-1%	/	-3%	-5%	?	/
CNC(=O)c1ccc(-c2ccc(OC)cc2)s1	1.3µM*	-3%	12%	?	6.7µM*	18µM*
Cn1c(CCN2CCOCC2)nc2cc(NC(=O)c3cccs3)ccc21	-3%	2%	-4%	-1%	1%	7%
C/C=C/c1ccc(OCC(=O)OCc2csc(Nc3ccc(C)cc3)n2)c(OC)c1	?	6%	?	13%	12µM*	11µM*
Cn1c(-c2ccccc2)c(C#Cc2ccc(N)cc2)c2ccccc21	/	/	/	-2%	/	/
Cc1ccc(C)c(N2CCN(C(=O)CSCc3ccccc3Cl)CC2)c1	/	/	/	/	-12%	/
COc1ccc(-n2c(N)c(C(=O)NCc3ccco3)sc2=S)cc1	-1%	1%	4.5µM*	?	-2%	-2%
CCN(c1ccccc1)S(=O)(=O)c1ccc(OC)c(NC(=O)c2ccc(=O)[nH]c2)c1	/	/	/	-3%	/	/
Nc1ccc(C(=O)Nc2nc3ccccc3s2)cc1	0.63µM*	-6%	0.4µM*	0.52µM*	0.38µM*	1.6µM*
Cc1ccc(/C=C/C(=O)NC2CCCCCCC2)o1	28%	0%	?	?	24µM*	?
Cc1ccc(NC(=O)NCc2nc3ccccc3n2C)cc1	-7%	/	1%	-3%	-2%	/
O=C(OCc1nnc(-c2ccccc2)o1)c1cccnc1Cl	-3%	0%	11%	10%	?	5%
O=C(c1ccco1)N1N=C(c2ccc(Cl)cc2)CC1c1ccco1 (stereo unspecified)	-2%	/	-1%	-2%	?	/
CC(C)C(=O)C(C)(C)CCc1ccccn1	/	0%[7.66 µM]	/	/	/	-7%[9.22 µM]
O/N=C/c1ccc(OCC(O)COc2ccc(/C=N/O)cc2)cc1	1%	-3%	2%	-1%	15µM*	-9%
CS(=O)(=O)c1ccc(NC(=O)C2CC(=O)N(c3ccc4c(c3)OCCO4)C2)cc1 (stereo unspecified)	0%	/	-2%	-6%	0%	/
COc1cc(NS(=O)(=O)c2ccc(NC(=O)c3ccc(C(C)=O)cc3)cc2)nc(OC)n1	/	/	/	/	?	-3%
COc1cc2cc(C(=O)Nc3ccccc3)c(N)nc2cc1OC	2%	0%	-1%	0%	12µM*	-7%
COC(=O)c1sc(N2C(=O)C(O)=C(C(=O)c3ccc(C)o3)C2c2ccc([N+](=O)[O-])cc2)nc1C (stereo unspecified)	3.5µM*	/	1.8µM*	?	19µM*	/
O=C(CN1C(=O)CCC1=O)Nc1nc(-c2ccc3ccccc3c2)cs1	26%	1%	?	14%	17µM*	27%
Cc1cc(C)c(-n2c(SCc3nc4ccccc4s3)n[nH]c2=O)c(C)c1	-8%	/	-1%	-4%	3%	/
CCCCc1c(C)nn(-c2nnc3c4ccccc4n(C)c3n2)c1C	22%	-3%	6%	3%	6.7µM*	-5%
